# Reference: the supplement of paper PMC10849652
# About 7,900 targets were measured; listed, in parts, are those with a hit and a random draw of the rest. About 0.6% of all pairs of compound and target were hits. A number with no mark means an inactive call.
# Tests used:
# Test in all cases: log2 fold change, soluble protein after heating vs DMSO (PISA); higher = thermal stabilisation; K562 cells, 10 uM, 30 min; active = over 0.2 and 3.5 SD of the protein, either way, in both replicates (recomputed)
# [1] = compound: COC1=CC=C(C=C1)CN2C=CC3=C2C=C(C=C3)C(=O)NO
# Procedure, shortened: (§1)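 K562 cells at 2×10^6 cells/mL were treated for 30 min with 10 μM compound, and aliquots were heated for 3 min over 48°C-58°C before pooling. Extraction used PBS with 0.5% NP-40 at 4°C, and soluble protein was the supernatant after 21,000xg for 90 min, measured by TMTpro 16plex LC-MS/MS with channel sums equalised. Thermal stability values, relative to control samples and from duplicates, are log2 fold changes.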
# [2] = compound: CON(C)C(=O)N1N=C(c2cc(F)ccc2F)S[C@@]1(CCCN)c1ccccc1 [filanesib]
# Procedure, shortened: as §1
# [3] = compound: CO[C@H]1C[C@@H]2CC[C@@H](C)[C@@](O)(O2)C(=O)C(=O)N2CCCC[C@H]2C(=O)O[C@H]([C@H](C)C[C@@H]2CC[C@H](n3cnnn3)[C@H](OC)C2)CC(=O)[C@H](C)/C=C(\C)[C@@H](O)[C@@H](OC)C(=O)[C@H](C)C[C@H](C)/C=C/C=C/C=C/1C [zotarolimus]
# Procedure, shortened: as §1
# [4] = compound: COc1cc(C(=O)O)ccc1NC(=O)[C@@H]1N[C@@H](CC(C)(C)C)[C@](C#N)(c2ccc(Cl)cc2F)[C@H]1c1cccc(Cl)c1F [idasanutlin]
# Procedure, shortened: as §1
# [5] = compound: COc1cc(Nc2ncc3c(n2)-c2ccc(Cl)cc2C(c2c(F)cccc2OC)=NC3)ccc1C(=O)O [alisertib]
# Procedure, shortened: as §1
# [6] = compound: COc1cc2nc(-c3cc(F)ccc3O)nc(N[C@@H]3CNC[C@H]3C(C)(C)O)c2cc1OC
# Procedure, shortened: as §1
# [7] = compound: COc1cc2ncnc(Nc3ccc(F)c(Cl)c3)c2cc1OCCCN1CCOCC1 [gefitinib]
# Procedure, shortened: as §1
# [8] = compound: COc1cccc2cc(-c3nc([C@H]4CC[C@H](C(=O)O)CC4)n4ncnc(N)c34)[nH]c12
# Procedure, shortened: as §1
# [9] = compound: CS(=O)(=O)CCNCc1ccc(-c2ccc3ncnc(Nc4ccc(OCc5cccc(F)c5)c(Cl)c4)c3c2)o1 [lapatinib]
# Procedure, shortened: as §1
# [10] = compound: CS(=O)(=O)N1CCN(Cc2cc3nc(-c4cccc5[nH]ncc45)nc(N4CCOCC4)c3s2)CC1 [pictilisib]
# Procedure, shortened: as §1
# [11] = compound: CS(=O)(=O)c1ccc(-c2cnc(N)c(C(=O)Nc3ccccc3)n2)cc1
# Procedure, shortened: as §1
# [12] = compound: C[C@@H](Oc1cc(-c2cnn(C3CCNCC3)c2)cnc1N)c1c(Cl)ccc(F)c1Cl [crizotinib]
# Procedure, shortened: as §1
# [13] = compound: C[C@@H]1COCCN1C2=NC(=NC(=C2)C3(CC3)S(=O)(=O)C)C4=C5C=CNC5=CC=C4
# Procedure, shortened: as §1
# [14] = compound: C[C@H](C1=CC=C(C=C1)C(=O)NC2=C3C=CNC3=NC=C2)N
# Procedure, shortened: as §1
# [15] = compound: C[C@H](Nc1ncnc2nc[nH]c12)c1cc2cccc(Cl)c2c(=O)n1-c1ccccc1 [duvelisib]
# Procedure, shortened: as §1
# [16] = compound: Cc1cc(Nc2cc(CN3CCOCC3)c3nc(C)c(Cc4ccc(Cl)cc4F)n3n2)n[nH]1 [gandotinib]
# Procedure, shortened: as §1
# [17] = compound: Cc1cc(Nc2cc(N3CCN(C)CC3)nc(Sc3ccc(NC(=O)C4CC4)cc3)n2)n[nH]1 [tozasertib]
# Procedure, shortened: as §1
# [18] = compound: Cc1cc(SCc2sc(-c3ccc(C(F)(F)F)cc3)nc2C)ccc1OCC(=O)O
# Procedure, shortened: as §1
# [19] = compound: Cc1ccc(-n2nc(C(C)(C)C)cc2NC(=O)Nc2ccc(OCCN3CCOCC3)c3ccccc23)cc1 [doramapimod]
# Procedure, shortened: as §1
# [20] = compound: Cc1ccc(C(=O)N(CCCN)[C@@H](c2nc3cc(Cl)ccc3c(=O)n2Cc2ccccc2)C(C)C)cc1 [ispinesib]
# Procedure, shortened: as §1
# UniProt Q16539, sequence (Q16539 whole entry, looked up): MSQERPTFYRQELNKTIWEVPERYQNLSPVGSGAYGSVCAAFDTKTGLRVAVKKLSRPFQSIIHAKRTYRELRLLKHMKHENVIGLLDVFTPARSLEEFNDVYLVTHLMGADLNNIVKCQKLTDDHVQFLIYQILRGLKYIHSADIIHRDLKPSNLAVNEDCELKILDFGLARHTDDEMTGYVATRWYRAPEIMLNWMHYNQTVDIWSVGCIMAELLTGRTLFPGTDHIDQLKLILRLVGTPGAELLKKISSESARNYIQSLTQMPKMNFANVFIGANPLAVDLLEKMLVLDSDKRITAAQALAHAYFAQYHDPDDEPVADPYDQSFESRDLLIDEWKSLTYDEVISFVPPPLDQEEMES
# UniProt Q14653, sequence (Q14653 whole entry, looked up): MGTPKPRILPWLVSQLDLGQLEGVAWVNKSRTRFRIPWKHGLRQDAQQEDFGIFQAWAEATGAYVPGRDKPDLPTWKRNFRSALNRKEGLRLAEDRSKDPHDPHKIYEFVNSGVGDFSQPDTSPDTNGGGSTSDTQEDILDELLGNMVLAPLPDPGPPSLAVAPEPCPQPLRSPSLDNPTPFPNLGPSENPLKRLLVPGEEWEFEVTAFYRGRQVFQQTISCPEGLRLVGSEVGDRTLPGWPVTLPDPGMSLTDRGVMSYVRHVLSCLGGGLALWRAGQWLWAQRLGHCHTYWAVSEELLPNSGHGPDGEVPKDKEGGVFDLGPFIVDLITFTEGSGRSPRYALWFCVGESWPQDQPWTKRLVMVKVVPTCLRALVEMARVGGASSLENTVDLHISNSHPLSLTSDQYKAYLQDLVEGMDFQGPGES
# UniProt A1L0T0, sequence (A1L0T0 whole entry, looked up): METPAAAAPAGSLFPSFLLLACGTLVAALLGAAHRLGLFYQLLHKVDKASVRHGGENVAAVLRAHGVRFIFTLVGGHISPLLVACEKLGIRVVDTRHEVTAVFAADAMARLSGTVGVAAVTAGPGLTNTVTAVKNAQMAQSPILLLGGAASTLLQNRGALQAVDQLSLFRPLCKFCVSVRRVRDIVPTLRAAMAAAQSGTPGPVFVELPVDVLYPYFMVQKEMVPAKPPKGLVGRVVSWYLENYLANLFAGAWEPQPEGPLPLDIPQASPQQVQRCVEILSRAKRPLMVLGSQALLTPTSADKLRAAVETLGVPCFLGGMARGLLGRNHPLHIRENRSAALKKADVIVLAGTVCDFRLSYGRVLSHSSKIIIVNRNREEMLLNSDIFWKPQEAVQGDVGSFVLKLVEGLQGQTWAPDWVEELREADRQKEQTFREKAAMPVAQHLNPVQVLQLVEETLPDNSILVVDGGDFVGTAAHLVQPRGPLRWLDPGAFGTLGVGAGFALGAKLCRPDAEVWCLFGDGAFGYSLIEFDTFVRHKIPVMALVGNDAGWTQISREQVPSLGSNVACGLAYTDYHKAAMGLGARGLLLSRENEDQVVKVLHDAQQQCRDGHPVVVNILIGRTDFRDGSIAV
# UniProt P27448, sequence (P27448 whole entry, looked up): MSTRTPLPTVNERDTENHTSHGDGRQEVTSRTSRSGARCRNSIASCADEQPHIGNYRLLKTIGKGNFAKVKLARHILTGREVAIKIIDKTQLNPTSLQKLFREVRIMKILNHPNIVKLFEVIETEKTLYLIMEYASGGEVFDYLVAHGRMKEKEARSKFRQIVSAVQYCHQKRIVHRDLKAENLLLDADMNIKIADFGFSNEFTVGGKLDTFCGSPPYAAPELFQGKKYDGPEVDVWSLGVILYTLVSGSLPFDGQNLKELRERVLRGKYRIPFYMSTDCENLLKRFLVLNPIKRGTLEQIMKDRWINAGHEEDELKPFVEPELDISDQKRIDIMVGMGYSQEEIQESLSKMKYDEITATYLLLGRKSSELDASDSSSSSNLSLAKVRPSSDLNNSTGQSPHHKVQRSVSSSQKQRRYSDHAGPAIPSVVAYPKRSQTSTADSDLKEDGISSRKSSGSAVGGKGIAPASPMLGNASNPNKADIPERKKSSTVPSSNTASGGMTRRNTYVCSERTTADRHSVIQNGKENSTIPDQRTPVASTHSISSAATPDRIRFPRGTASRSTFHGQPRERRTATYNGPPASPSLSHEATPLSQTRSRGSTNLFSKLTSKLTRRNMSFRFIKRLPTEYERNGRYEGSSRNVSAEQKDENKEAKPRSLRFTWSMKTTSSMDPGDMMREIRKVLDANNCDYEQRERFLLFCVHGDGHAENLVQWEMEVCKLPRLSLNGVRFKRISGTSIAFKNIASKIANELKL
# UniProt Q9Y496, sequence (Q9Y496 whole entry, looked up): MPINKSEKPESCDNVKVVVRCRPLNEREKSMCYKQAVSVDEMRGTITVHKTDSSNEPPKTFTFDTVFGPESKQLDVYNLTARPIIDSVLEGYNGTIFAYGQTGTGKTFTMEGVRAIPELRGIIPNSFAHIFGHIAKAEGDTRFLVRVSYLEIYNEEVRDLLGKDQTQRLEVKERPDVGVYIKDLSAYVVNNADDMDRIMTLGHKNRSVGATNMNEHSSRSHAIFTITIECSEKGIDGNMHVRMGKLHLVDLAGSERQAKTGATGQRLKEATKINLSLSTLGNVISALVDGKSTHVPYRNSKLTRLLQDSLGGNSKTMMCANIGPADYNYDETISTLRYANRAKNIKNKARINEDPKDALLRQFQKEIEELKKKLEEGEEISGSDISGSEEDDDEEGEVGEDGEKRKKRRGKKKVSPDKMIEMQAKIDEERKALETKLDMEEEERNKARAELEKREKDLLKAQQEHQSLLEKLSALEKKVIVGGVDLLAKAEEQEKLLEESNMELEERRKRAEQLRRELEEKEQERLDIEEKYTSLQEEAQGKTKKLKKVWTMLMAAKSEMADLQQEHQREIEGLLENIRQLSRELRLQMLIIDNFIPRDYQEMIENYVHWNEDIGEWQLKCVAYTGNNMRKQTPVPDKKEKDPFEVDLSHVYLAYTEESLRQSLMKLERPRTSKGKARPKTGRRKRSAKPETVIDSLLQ
# UniProt Q9UPY8, sequence (Q9UPY8 whole entry, looked up): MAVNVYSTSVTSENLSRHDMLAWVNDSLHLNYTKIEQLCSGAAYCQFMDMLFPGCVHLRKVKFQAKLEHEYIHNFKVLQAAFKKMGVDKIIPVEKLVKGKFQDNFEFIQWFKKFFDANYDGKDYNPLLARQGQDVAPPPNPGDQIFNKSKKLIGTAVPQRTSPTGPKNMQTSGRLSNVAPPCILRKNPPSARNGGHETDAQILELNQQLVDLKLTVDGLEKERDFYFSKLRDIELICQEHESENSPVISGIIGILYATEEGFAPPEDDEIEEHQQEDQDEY
# UniProt Q9NVC6, sequence (Q9NVC6 whole entry, looked up): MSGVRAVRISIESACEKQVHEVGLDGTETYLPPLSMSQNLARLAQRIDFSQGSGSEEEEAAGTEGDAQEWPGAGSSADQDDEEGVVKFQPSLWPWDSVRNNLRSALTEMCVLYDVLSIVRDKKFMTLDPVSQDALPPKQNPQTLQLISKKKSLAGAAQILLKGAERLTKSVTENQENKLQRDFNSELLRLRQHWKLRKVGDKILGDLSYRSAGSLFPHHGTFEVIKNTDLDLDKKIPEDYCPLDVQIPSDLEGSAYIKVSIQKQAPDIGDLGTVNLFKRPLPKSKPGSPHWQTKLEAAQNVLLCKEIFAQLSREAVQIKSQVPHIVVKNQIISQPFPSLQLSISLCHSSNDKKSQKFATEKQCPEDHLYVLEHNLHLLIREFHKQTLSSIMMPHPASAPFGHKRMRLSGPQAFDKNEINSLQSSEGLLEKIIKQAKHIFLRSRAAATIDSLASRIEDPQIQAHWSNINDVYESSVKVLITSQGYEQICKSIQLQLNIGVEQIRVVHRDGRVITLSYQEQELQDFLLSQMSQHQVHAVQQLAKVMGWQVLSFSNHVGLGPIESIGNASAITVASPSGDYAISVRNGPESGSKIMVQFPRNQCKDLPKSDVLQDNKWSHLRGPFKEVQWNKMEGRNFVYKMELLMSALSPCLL
Target,log2 fold change [1],log2 fold change [2],log2 fold change [3],log2 fold change [4],log2 fold change [5],log2 fold change [6],log2 fold change [7],log2 fold change [8],log2 fold change [9],log2 fold change [10],log2 fold change [11],log2 fold change [12],log2 fold change [13],log2 fold change [14],log2 fold change [15],log2 fold change [16],log2 fold change [17],log2 fold change [18],log2 fold change [19],log2 fold change [20]
KDM1A isoform 2 (UniProt O60341),0.019,0.004,-0.009,-0.03,-0.055,0.07,0.022,-0.036,0.068,-0.008,-0.047,-0.036,0.018,-0.011,0.025,0.014,0.049,0.061,-0.028,-0.057
MARK3 (UniProt P27448),0.008,0.054,0.062,0.091,0.05,-0.219,-0.002,-0.063,0.022,-0.033,-0.042,-0.394 (active),-0.039,0.063,-0.013,-0.194,-0.187,0.089,0.073,-0.173
IRF3 (UniProt Q14653),-0.075,-0.141,0.021,-0.073,-0.085,-0.08,0.011,0.023,-0.003,0.053,-0.146,0.007,0.056,-0.027,0.067,-0.068,0.039,0.053,-0.038,0.022
MED17 (UniProt Q9NVC6),0.004,0.019,-0.052,0.166,-0.08,0.044,0.016,-0.018,-0.063,0.089,-0.02,-0.004,0.028,0.119,-0.067,0.007,-0.042,0.109,0.022,-0.049
MAPRE3 (UniProt Q9UPY8),-0.242 (active),0.006,0.013,0.023,0.022,0.033,0.004,-0.013,-0.044,-0.008,-0.011,0.004,0.092,-0.085,0.02,-0.098,0.037,0.006,-0.042,0.02
KIF3A (UniProt Q9Y496),0.219,-0.091,-0.004,0.056,-0.027,0.137,-0.129,0,-0.063,0.146,0.049,-0.239,-0.01,0.143,0.048,-0.024,0.009,-0.029,0.003,0.044
MAPK14 (UniProt Q16539),0.024,-0.055,0.059,-0.361,-0.014,0.014,0.796 (active),0.303,-0.002,-0.05,0.023,-0.062,,0.018,-0.129,-0.099,-0.066,0.015,,-0.069
ILVBL (UniProt A1L0T0),-0.008,0.006,0.072,-0.106,-0.088,-0.001,0.075,0.082,-0.011,0.031,0.055,0,0.058,0.061,0.106,0.02,-0.067,-0.005,-0.003,0.213 (active)
